Data on 29 compounds can be found in PubChem BioAssay AID1851 (National Center for Advancing Translational Sciences (NCATS), 2009).

Screen size: about 16,000 compounds; about 5,800 (36%) were called active. Not shown: some 23% with an inconclusive outcome. The call rests on the fitted dose curve; in most records, active means well fitted curve in the direction sought with a large enough effect; inconclusive means small, poorly fitted or top-dose-only effect, or effect the other way; inactive means no such curve, though single readings can be large or run the other way. The list shows a part of the results.
On the % scale 0 is the no-effect control and ±100 the full control effect.

For this assay, the target named is Cytochrome P450 2C19 (Homo sapiens) (UniProt P33261). Briefly: Cytochrome panel assay with activity outcomes. The following applies: recombinant CYP, pro-luciferin dealkylation, luminescence, p450-cyp2c19; series mostly up to 57.1 µM; activity, negative = inhibition: at the top concentration.
Cytochrome P450 2C19 (Homo sapiens), sequence (P33261 whole entry, looked up): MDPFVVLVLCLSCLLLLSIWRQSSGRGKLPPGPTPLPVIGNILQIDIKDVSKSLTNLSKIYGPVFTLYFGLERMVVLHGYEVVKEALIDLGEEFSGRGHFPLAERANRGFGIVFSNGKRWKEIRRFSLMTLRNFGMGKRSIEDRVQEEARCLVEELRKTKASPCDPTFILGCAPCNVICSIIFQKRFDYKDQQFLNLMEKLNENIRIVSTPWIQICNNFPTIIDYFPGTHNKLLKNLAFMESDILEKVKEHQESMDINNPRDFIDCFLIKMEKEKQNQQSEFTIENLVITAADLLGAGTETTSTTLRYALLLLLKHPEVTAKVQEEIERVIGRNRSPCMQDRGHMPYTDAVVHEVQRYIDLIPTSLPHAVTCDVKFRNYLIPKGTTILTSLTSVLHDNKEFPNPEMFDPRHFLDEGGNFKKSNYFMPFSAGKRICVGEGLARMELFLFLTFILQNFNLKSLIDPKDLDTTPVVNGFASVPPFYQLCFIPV
What is called AC50 is the concentration at which the activity in the assay is half-maximal. For `O=S(=O)(Nc1ccc(Cc2ccncc2)cc1)c1ccc(Cl)c(Cl)c1`, the AC50 is 0.0251 µM (active).

For `COC(=O)c1ccc(NC(=O)c2ccccc2)o1`, the “activity, negative = inhibition” value is -23.3% (inactive).

For the compound `COc1cc(N=c2ssnc2Cl)cc(OC)c1OC`, the AC50 is 1.12 µM (active).

For the compound `COc1ccccc1C1(CC(=O)Nc2nccs2)CCOC(C(C)C)C1` (centres undefined), the AC50 is 1.58 µM (active).

On to `COc1ccc(NC(=O)COC(=O)c2c(-c3ccccc3)noc2C)cc1`, for which the AC50 is 8.91 µM (active).

Consider `CSCC[C@@H]1NC(=O)C/C=C\[C@@H](C)COC(=O)[C@H](C)COC1=O`, for which the activity, negative = inhibition is -10.8% [at 11.4 µM] (inactive).

As for `COc1ccc(N2CCN(C(=S)Nc3cccc(C)c3)CC2)cc1`, the “activity, negative = inhibition” value was -9.17% (inactive).

On to `Cc1ccc(Oc2nnc(-c3ccccc3)cc2C#N)cc1`, for which the “activity, negative = inhibition” value is -0.99% (inactive).

With `O=C(COc1ccc(Br)cc1)N1CCC(c2ccccc2)C1` (centres undefined), the AC50 is 1.12 µM (active).

For `CCC(C)C1NC(=S)N(C2CCCCC2)C1=O` (centres undefined), the AC50 is 2 µM (active).

Turning to `CN1[C@@H]2CC[C@H]1CC(OC(=O)c1c[nH]c3ccccc13)C2` (some centres undefined), the “activity, negative = inhibition” value is 22.9% (inactive).

Turning to `Cc1ccccc1OCC(=O)NC(=S)Nc1ccc(N2CCOCC2)c(Cl)c1`, the “activity, negative = inhibition” value is -29.7% (inactive).

For the compound `COc1ccc(NC(=S)N(CCc2nc3cc(C)c(C)cc3[nH]2)Cc2cccnc2)cc1`, the AC50 is 14.1 µM (active).

Consider `Clc1ccc(-c2csc(N3CCC(c4ccccc4)C3)n2)cc1` (centres undefined), for which the AC50 was 10 µM (active).

With `CCOC(=O)CSc1nc(-c2ccccc2)nc2ccccc12`, the half-maximal activity concentration (AC50) is 4.47 µM (active).

Take `O=C(c1[nH]o[n+](=O)c1C(=O)c1csc2ccccc12)c1csc2ccccc12`: the AC50 was 1 µM (active).

For `Fc1ccccc1NC(=S)NCCc1ccccc1`, the AC50 was 3.16 µM (active).

On to `CC(=O)N1CCc2cc(Br)cc(S(=O)(=O)N3CCN(C(=O)c4ccco4)CC3)c21`, for which the concentration at half-maximal activity (AC50) was 4.47 µM (active).

Consider `N[C@H](CCCP(=O)(O)O)C(=O)O`, for which the “activity, negative = inhibition” value is -15% (inactive).

For the compound `O=C1C(=O)N(c2cccc(Cl)c2)C(c2ccccc2[N+](=O)[O-])/C1=C(\O)c1ccccc1` (centres undefined), the AC50 was 20 µM (active).

`CCc1c(O)nc2sc3ccccc3n2c1=O`: the “activity, negative = inhibition” value is 8.36% (inactive).

Consider `O=C1c2ccccc2C(=O)N1CCCCN(C(=O)c1cccc([N+](=O)[O-])c1)c1ccc(Cl)cc1`, for which the half-maximal activity concentration (AC50) was 3.16 µM (active).

For `CCc1cc2c(nc1CC)CCN(CC/C(C)=N/O[C@@H]1O[C@H](COC(C)=O)[C@H](OC(C)=O)[C@H](OC(C)=O)[C@H]1OC(C)=O)C2`, the “activity, negative = inhibition” value is 6.45% [at 11.4 µM] (inactive).

As to `COC(=O)c1cccc(NC(=O)Nc2ccc(Cl)c(Cl)c2)c1`, the AC50 is 3.98 µM (active).

Regarding `COC(=O)c1ccc(N2CCN(c3ccccc3)CC2)c(NC(=O)C2CC2)c1`, the “activity, negative = inhibition” value was -20.9% (inactive).

Consider `CS(=O)(=O)N1CCN(c2c(Cl)cccc2[N+](=O)[O-])CC1`, for which the AC50 is 14.1 µM (active).

`COCCNc1cc(-c2ccccc2CN(C)C)ncn1`: the “activity, negative = inhibition” value is 26.2% (inactive).

For `C[N+](C)(C)CC(=O)O`, the “activity, negative = inhibition” value was 10.6% (inactive).

For the compound `COc1cccc(-c2nc(NCc3cccs3)c3ccccc3n2)c1`, the AC50 was 3.16 µM (active).
